Assay results reported in PubChem BioAssay (NCATS).
Where “and” joins values, the source holds several entries; their conditions need not be identical. Equal entries are not always repeated. Records with an inconclusive call do not appear. Calls of active or inactive are those of the source. Unless noted, calls come from the whole dose curve.

target: Bile acid receptor (Homo sapiens) (UniProt Q96RI1); experiment: qHTS assay for small molecule antagonists of farnesoid X receptor signaling (AID 588526); conditions: HEK293T FXR-UAS-bla, beta-lactamase ratio, antagonist mode; series mostly up to 76.7 µM; activity change, negative = inhibition: at the top concentration; note: % is set by controls: 0 for no effect and ±100 for the full control effect
Summary of the method: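 Antagonist mode: titrated compounds tested against chenodeoxycholic acid stimulation (normalized to 50 uM CDCA and DMSO) in GeneBLAzer HEK293T cells for 16 h. Beta-lactamase read by CCF4 fluorescence; IC50 from Hill fits.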

Chain of Bile acid receptor (Homo sapiens) (Q96RI1 whole entry, looked up): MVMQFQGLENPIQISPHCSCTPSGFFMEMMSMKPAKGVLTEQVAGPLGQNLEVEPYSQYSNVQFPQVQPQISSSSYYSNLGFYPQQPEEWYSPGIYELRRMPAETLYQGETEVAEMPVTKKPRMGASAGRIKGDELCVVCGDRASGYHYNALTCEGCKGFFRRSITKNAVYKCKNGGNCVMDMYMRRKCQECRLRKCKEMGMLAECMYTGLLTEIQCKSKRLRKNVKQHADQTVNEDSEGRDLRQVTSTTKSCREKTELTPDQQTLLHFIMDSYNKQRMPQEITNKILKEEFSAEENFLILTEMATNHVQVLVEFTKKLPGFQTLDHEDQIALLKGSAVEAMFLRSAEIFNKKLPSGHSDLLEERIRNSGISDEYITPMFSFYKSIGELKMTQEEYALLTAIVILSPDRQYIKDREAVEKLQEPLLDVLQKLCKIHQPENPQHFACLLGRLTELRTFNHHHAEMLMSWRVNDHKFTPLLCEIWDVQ

Row | Compound | activity change, negative = inhibition | outcome
1 | Nc1ccc([N+](=O)[O-])cc1O | -17.7% (inactive) | –
2 | Clc1cnc(Oc2ccc(Oc3ncc(Cl)cc3Cl)cc2)c(Cl)c1 | 14.4% (inactive) | –
3 | CS(=O)(=O)c1ccc(C(=O)C2C(=O)CCCC2=O)c([N+](=O)[O-])c1 | -0.37% (inactive) | –
4 | Nc1ccc(Sc2ccc(N)cc2)cc1 | – | inactive

target: Glucocorticoid receptor (Homo sapiens) (UniProt P04150); experiment: qHTS assay for small molecule agonists of glucocorticoid receptor signaling (AID 588532; active = well fitted curve in the direction sought with a large enough effect in the signal ratio, with a control signal flat; the % refers to the signal ratio;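 note: 100% = dexamethasone at 0.1 µM and 0% = DMSO only wells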); conditions: HeLa MMTV-bla, beta-lactamase ratio, agonist, 18 h; active compounds read high; percent of dexamethasone control, DMSO zero
Summary of the method: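 HeLa GRE-bla reporter cells; 18 h compound exposure at 37 C; 2 h CCF4 loading at room temperature; fluorescence at 460 and 530 nm; EC50 by Hill equation.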

Chain of Glucocorticoid receptor (Homo sapiens) (P04150 whole entry, looked up): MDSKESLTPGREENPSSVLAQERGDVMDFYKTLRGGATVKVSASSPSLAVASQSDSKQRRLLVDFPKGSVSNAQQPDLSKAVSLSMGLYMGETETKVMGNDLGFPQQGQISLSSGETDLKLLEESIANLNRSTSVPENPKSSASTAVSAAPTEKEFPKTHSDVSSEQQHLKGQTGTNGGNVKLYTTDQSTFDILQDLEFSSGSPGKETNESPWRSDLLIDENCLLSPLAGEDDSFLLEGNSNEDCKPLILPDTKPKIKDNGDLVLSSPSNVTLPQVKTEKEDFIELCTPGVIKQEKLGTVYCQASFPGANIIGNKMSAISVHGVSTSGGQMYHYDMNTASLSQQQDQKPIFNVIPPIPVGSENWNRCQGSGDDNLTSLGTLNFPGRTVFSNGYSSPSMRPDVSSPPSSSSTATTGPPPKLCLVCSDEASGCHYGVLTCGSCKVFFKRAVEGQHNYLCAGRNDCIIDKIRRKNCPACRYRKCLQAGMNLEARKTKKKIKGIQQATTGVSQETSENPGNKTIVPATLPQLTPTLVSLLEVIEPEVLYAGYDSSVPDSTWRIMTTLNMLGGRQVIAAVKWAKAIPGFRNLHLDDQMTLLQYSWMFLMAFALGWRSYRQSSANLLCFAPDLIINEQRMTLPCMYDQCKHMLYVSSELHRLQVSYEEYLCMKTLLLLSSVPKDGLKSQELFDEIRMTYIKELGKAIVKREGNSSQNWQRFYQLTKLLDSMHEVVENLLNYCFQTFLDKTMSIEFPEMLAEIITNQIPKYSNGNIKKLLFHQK

Row | Compound | activation
5 | CCCCCCCCCC(CC)c1ccc(S(=O)(=O)O)cc1 (configuration not stated) | 8.71% (inactive) and 0.614% (inactive)
6 | ClC1=C(Cl)[C@]2(Cl)[C@@H]3[C@@H]4C[C@@H]([C@H]5O[C@@H]45)[C@@H]3[C@@]1(Cl)C2(Cl)Cl | -15% (inactive)
7 | COc1ccc(C(c2ccc(OC)cc2)C(Cl)(Cl)Cl)cc1 | 4.73% (inactive) and 3.18% (inactive) and 4.31% (inactive)
8 | Clc1cnc(Oc2ccc(Oc3ncc(Cl)cc3Cl)cc2)c(Cl)c1 | -2.42% (inactive)
9 | CS(=O)(=O)c1ccc(C(=O)C2C(=O)CCCC2=O)c([N+](=O)[O-])c1 | 6.35% (inactive)
10 | O=S(=O)(O)C(F)(F)C(F)(F)C(F)(F)C(F)(F)F | 0.888% (inactive)
11 | CCCCCCCCCCCCCCCC[N+](C)(C)C | 4.02% (inactive)
12 | CO/C=C(/C(=O)OC)c1ccccc1Oc1cc(Oc2ccccc2C#N)ncn1 | -0.939% (inactive)
13 | CCCCOC(=O)c1ccccc1C(=O)OCc1ccccc1 | 3.04% (inactive) and 3.89% (inactive)
14 | Nc1ccc(Sc2ccc(N)cc2)cc1 | 8.24% (inactive) and -4.53% (inactive)

target: Glucocorticoid receptor (Homo sapiens) (UniProt P04150); experiment: qHTS assay for small molecule antagonists of glucocorticoid receptor signaling (AID 588533; active = well fitted inhibition curve with a large enough effect in the signal ratio, with a control signal flat, not every such curve was filed as active; the % refers to the signal ratio;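 note: cells stimulated with 2 nM dexamethasone as agonist; % is set by controls: 0 for no effect and ±100 for the full control effect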); conditions: HeLa MMTV-bla, GRE beta-lactamase ratio, antagonist mode, 18 h; series mostly up to 76.8 µM; activity change, negative = inhibition: at the top concentration
Summary of the method: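 Antagonist-mode qHTS: compound titrations added to GRE-bla HeLa cells, then dexamethasone 2 nM final; 18 h, 37 C. CCF4 FRET fluorescence normalized to dexamethasone and DMSO; IC50 from Hill fit.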

Row | Compound | Potency | activity change, negative = inhibition
15 | CCCCCCCCCC(CC)c1ccc(S(=O)(=O)O)cc1 (configuration not stated) | inactive | –
16 | ClC1=C(Cl)[C@]2(Cl)[C@@H]3[C@@H]4C[C@@H]([C@H]5O[C@@H]45)[C@@H]3[C@@]1(Cl)C2(Cl)Cl | – | 4.79% (inactive)
17 | Clc1cnc(Oc2ccc(Oc3ncc(Cl)cc3Cl)cc2)c(Cl)c1 | – | -0.656% (inactive)
18 | O=S(=O)(O)C(F)(F)C(F)(F)C(F)(F)C(F)(F)F | – | 11.6% (inactive)
19 | CCCCCCCCCCCCCCCC[N+](C)(C)C | – | 15% (inactive)
20 | CCCCOC(=O)c1ccccc1C(=O)OCc1ccccc1 | – | 6.59% (inactive)
21 | Nc1ccc(Sc2ccc(N)cc2)cc1 | inactive | –
22 | O=C(O)c1cc(Oc2ccc(C(F)(F)F)cc2Cl)ccc1[N+](=O)[O-] | – | -21.9% (inactive)
